Laboratory results: PubChem BioAssay (NCI)
This is part of a sample that, as a whole, favours compounds with a hit. Of some 79,000 tested, about 15% had one in any assay. The source made the active and inactive calls. No stated cut-off is given here; in the data, active means growth inhibition above about 70%; inactive means the rest.

Assays:
[1] = NCI Yeast Anticancer Drug Screen. Data for the rad50 strain (AID 155);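 further: 0% = growth of vehicle-only cultures of the same strain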; conditions: S. cerevisiae rad50 strain growth inhibition, stronger effect = higher value
How it was run: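 Yeast carrying a defined DNA repair defect were exposed to test compounds, and growth was compared with vehicle-treated controls to give percent inhibition.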

[2] = NCI Yeast Anticancer Drug Screen. Data for the mec2-1 strain (AID 157); conditions: S. cerevisiae mec2-1 strain, stronger effect = higher value
How it was run: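 Compounds were applied to mec2-1 yeast cells. Their growth was then compared with that of vehicle-treated cultures to give growth inhibition.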

[3] = NCI Yeast Anticancer Drug Screen. Data for the sgs1 mgt1 strain (AID 161);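 further: 0% = growth of cultures given vehicle only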; conditions: S. cerevisiae sgs1 mgt1 strain, stronger effect = higher value
How it was run: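 Growth of a repair-deficient yeast mutant was monitored after compound treatment and expressed as inhibition relative to vehicle-treated cultures.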

[4] = NCI Yeast Anticancer Drug Screen. Data for the cln2 rad14 strain (AID 165);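 further: 0% = growth equal to vehicle treated cultures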; conditions: S. cerevisiae cln2 rad14 strain, stronger effect = higher value
How it was run: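 Strain: cln2 rad14 yeast, altered in cell cycle control and DNA damage repair. Read-out: growth inhibition vs vehicle.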

[5] = NCI Yeast Anticancer Drug Screen. Data for the bub3 strain (AID 167); conditions: S. cerevisiae bub3 mutant strain, stronger effect = higher value
How it was run: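 Compounds were applied to a genetically altered yeast strain carrying a cell-cycle control defect. Growth inhibition was scored against vehicle-treated controls.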

[6] = NCI Yeast Anticancer Drug Screen. Data for the mlh1 rad18 strain (AID 175); conditions: S. cerevisiae mlh1 rad18 strain growth inhibition, stronger effect = higher value
How it was run: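 A repair-deficient yeast strain is exposed to test compound, and growth is scored relative to vehicle-treated controls.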

[7] = at 5.0 µM (retest, dose inferred, filed as 0.5)
[8] = at 50.0 µM (retest, dose inferred, filed as 5.0)

Measured: growth inhibition

CCCc1cc2c(cc1CS(=O)(=O)CC)OCO2
inactive: [1]; [7] -4% | [1]; [8] 9% | [1]; at 50.0 µM -9.1% | [2]; [7] -4% | [2]; [8] -2% | [2]; at 50.0 µM 2.3% | [3]; [7] -7% | [3]; [8] -5% | [3]; at 50.0 µM 1.1% | [4]; [7] -7% | [4]; [8] 0% | [4]; at 50.0 µM 23.3% | [5]; [7] 23% | [5]; [8] 17% | [5]; at 50.0 µM 16.7% | [6]; [7] -4% | [6]; [8] -6% | [6]; at 50.0 µM 3.75%

C1=CC2OC1c1cc3ccccc3cc12
inactive: [1]; [7] 13% | [2]; [7] 11% | [3]; [7] 10% | [4]; [7] 23% | [5]; [7] 6% | [6]; [7] 34%
active: [1]; [8] 92% | [1]; at 50.0 µM 87.5% | [2]; [8] 98% | [2]; at 50.0 µM 96.5% | [3]; [8] 98% | [3]; at 50.0 µM 89.9% | [4]; [8] 98% | [4]; at 50.0 µM 95.6% | [5]; [8] 97% | [5]; at 50.0 µM 95% | [6]; [8] 97% | [6]; at 50.0 µM 95.2%

Oc1ccc2ccccc2c1/C=N\Sc1ccccc1
active: [1]; [8] 99% | [1]; at 50.0 µM 97.5% | [2]; [8] 99% | [2]; at 50.0 µM 99.3% | [3]; [8] 99% | [3]; at 50.0 µM 98.5% | [4]; [8] 99% | [5]; [8] 99% | [5]; at 50.0 µM 98.1% | [6]; [8] 99% | [6]; at 50.0 µM 99%
inactive: [1]; [7] 11% | [2]; [7] 18% | [3]; [7] 15% | [4]; [7] 7% | [4]; at 50.0 µM 41% | [5]; [7] -2% | [6]; [7] 6%

C/C(=N\NC(=S)N1CCCC1)c1cnccn1
active: [1]; [8] 98% | [1]; at 50.0 µM 98.8% | [2]; [8] 99% | [2]; at 50.0 µM 99% | [3]; [7] 77% | [3]; [8] 98% | [3]; at 50.0 µM 99.3% | [4]; [7] 74% | [4]; [8] 98% | [4]; at 50.0 µM 97.7% | [5]; [8] 97% | [5]; at 50.0 µM 99% | [6]; [7] 80% | [6]; [8] 98% | [6]; at 50.0 µM 99.1%
inactive: [1]; [7] 61% | [2]; [7] 56% | [5]; [7] 33%
